The target of the first assay is GALT. Nature of the assay: pooled miR-30 sensor sort-seq; sequence = guide strand. The conditions noted are these: shRNA.
The sequence TTCCTGAGTAGCTCCTGGCGGC had a sensor-assay potency score (higher = more potent) of -0.283. On the same count and under the same terms, next, TTCCTTCCTGAGTAGCTCCTGG: -0.401; AAGCATTTCGTAGCCAACCATG: -1.22.

The target in a further assay is GAPDH. The description is as above. The conditions noted are these: shRNA.
On to TTGGCAGGTTTTTCTAGACGGC, for which the sensor-assay potency score (higher = more potent) is -0.926. Still for that read-out and setting: the same measure for TTGATGACAAGCTTCCCGTTCT: 0.0762; for ATATTGGAACATGTAAACCATG: -1.54.

With TGTTGTCATACTTCTCATGGTT, the sensor-assay potency score (higher = more potent) stood at 0.0358. TAGTTGAGGTCAATGAAGGGGT: the sensor-assay potency score (higher = more potent) was -0.233. Still for that read-out and setting: the same measure for TGAGCTTGACAAAGTGGTCGTT: 0.19; for TAAACCATGTAGTTGAGGTCAA: 0.434; for TTCTCAGCCTTGACGGTGCCAT: -0.93. The same measure, in the same setting: the same measure for TTTTTCTAGACGGCAGGTCAGG: -1.01; for AATTCGTTGTCATACCAGGAAA: -1.59. On the same count and under the same terms, next, ATTGATGACAAGCTTCCCGTTC: -0.354. Sequence ATGAGCTTGACAAAGTGGTCGT registered a sensor-assay potency score (higher = more potent) of 0.0447. The same measure, in the same setting: the same measure for TCGCTGTTGAAGTCAGAGGAGA: -1.53; for TTGACAAAGTGGTCGTTGAGGG: -0.52.

In turn, ATTGATGGCAACAATATCCACT displayed a sensor-assay potency score (higher = more potent) of -0.562. Still for that read-out and setting: next, TGGAACATGTAAACCATGTAGT: -0.878. As for TATTGGAACATGTAAACCATGT, the sensor-assay potency score (higher = more potent) was -0.597. On the same count and under the same terms, next, TTGTCATGGATGACCTTGGCCA: -0.37; TTGAGGTCAATGAAGGGGTCAT: -0.473. On the same count and under the same terms, next, ATTTCCATTGATGACAAGCTTC: -1.07; TTGGAACATGTAAACCATGTAG: -0.273.

Turning to TTGATGGCAACAATATCCACTT, the sensor-assay potency score (higher = more potent) was -0.344.

The sequence AACATGTAAACCATGTAGTTGA showed a sensor-assay potency score (higher = more potent) of -0.65. Same read-out and setting: next, TTGCTGTAGCCAAATTCGTTGT: -1.2.

A further assay has as its target GATA4. The assay is described as above. The conditions noted are these: shRNA.
The sequence TGACACACTCTCTGCCTTCTGA yielded a sensor-assay potency score (higher = more potent) of -0.406. Same read-out and setting: next, TTTATTCAGGTTCTTGGGCTTC: -0.422; TCGTCAAACATATCGAGATTGG: -0.878. Same read-out and setting: the same measure for TTGCTGGAAGCACCGCTGGCGG: -1.56; for TTCGTGTTGCAGAATCTCTGGC: 0.947; for TTTATTTTGAGAGATGTTGGAA: 0.35.

In the case of AACGTCTGGGACACGGAGCTGC, the sensor-assay potency score (higher = more potent) was 0.00321. TTAGATTTATTCAGGTTCTTGG had a sensor-assay potency score (higher = more potent) of -0.334. In turn, TTGGGCTTCCGTTTTCTGGTTT returned a sensor-assay potency score (higher = more potent) of -0.283.

For the sequence TTCCGCATTGCAAGAGGCCTGG, the sensor-assay potency score (higher = more potent) is -0.334. TTGTTCTGGAGTCATTACCAGG gave a sensor-assay potency score (higher = more potent) of -1.25. Sequence TGACGGGAGACGCATAGCCTTG gave a sensor-assay potency score (higher = more potent) of -1.75. Same read-out and setting: next, TTGATGCCGTTCATCTTGTGGT: -0.805.

Values taken from the OligoGym collection.
Also: reference of the scale not given here.
